Screens deposited in PubChem by ICCB-Longwood Screening Facility, Harvard Medical School.
Sampled rows, rich in hits. Any-hit rate of the full collection: about 0.52%.
Sa growth 42C: S. aureus growth inhibition at 42 and 30 °C, primary screen, LtaS inhibitor project, RN4220, two temperatures; OD600, 20 h, 42 °C; active compounds read low; relative growth, % (test concentration not listed); AID 720641, 2013; actives 0.53% (n = 170,000);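 active = relative growth at most 50% at the other temperature and 20+ points below 30 °C, or under 10% at both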
S aureus helic: inhibitors of S. aureus replicative helicase, primary screen, biochemical, fluorescence unwinding readout; replicative DNA helicase (DnaC/DnaB), Staphylococcus aureus; purified S. aureus helicase, fluorescence unwinding assay; inhibition, % (test concentration not listed); actives 0.05% (n = 120,000); AID 485395, 2010; in the data active = inhibition above about 25%, passing the limit was not always enough
Each line names hits and unclear results; the compound was inactive in the other large screens; ! = not confirmed by another sample.

NC(=S)c1cccnc1	none
CC1(C)Cc2nc3sc4c(NN)ncnc4c3cc2CO1	none
CCn1cc(C(=O)O)c(=O)c2cc(F)c(N3CCN(C(=O)c4ccc(F)cc4)CC3)cc21	none
CCOc1ccc(CCNC(=O)c2ccc(CS(=O)Cc3cccc(Cl)c3)o2)cc1 (centres undefined)	Sa growth 42C 24 (no result: S aureus helic)
Cc1cc(OC(=O)c2cc(-c3ccc4c(c3)OCCO4)on2)ccc1Cl	none (no result: S aureus helic)
Nc1cc(C(F)(F)F)c[nH]c1=O	none
CN(C)c1ccc(N=Cc2cccn2C)cc1	Sa growth 42C 9.7
O=C(CSCc1cnn(-c2ccccc2)c1-n1cccc1)N1CCN(c2ccccn2)CC1	none
CCCCCN1COc2ccc3c4c(c(=O)oc3c2C1)CCC4	none
O=C(/C=C\c1ccco1)Oc1cccc2cccnc12	Sa growth 42C 1.6
S=C(Nc1cccc(Cl)c1)Nc1cccc(Cl)c1	Sa growth 42C 0.0 (no result: S aureus helic)
CCc1c(C)sc2c1CCN(Cc1ccc(F)cc1)C2c1ccccc1 (centres undefined)	Sa growth 42C -1.1 (no result: S aureus helic)
CCc1oc2ccccc2c1C(=O)c1cc(Br)c(O)c(Br)c1	Sa growth 42C 4.4! (no result: S aureus helic)
CCOc1cccc(OCC)c2c(C)[n+](C)c(C)c1-2	S aureus helic 58.0
Cc1ccc(-n2cnc3cc(C(=O)NCC4CCCO4)ccc32)cc1Cl (centres undefined)	none (no result: Sa growth 42C)
Cn1c(SCCSc2cccc(C(F)(F)F)c2)nnc1-c1ccco1	none
Cc1cc(O)ccc1-n1c(=O)c2cc3c(=O)n(-c4ccc(O)cc4C)c(=O)c3cc2c1=O	none
Cc1ccc(CNC(=O)c2c[nH]n3c(=O)c(Cc4ccc(F)cc4Cl)c(C)nc23)cc1	Sa growth 42C 0.6 (no result: S aureus helic)
CC(C)CCNC(=O)c1ccc(CS(=O)c2cccc(Cl)c2)o1 (centres undefined)	none
CCCCc1cc(=O)oc2cc(C)cc(O)c12	none
NC(=O)/C=C/C(=O)Nc1ccccc1Cl	none (no result: S aureus helic)
O=C(Nc1ccc(Cl)c(Cl)c1)OCc1cccnc1	Sa growth 42C 8.0
Cc1onc(-c2ccccc2)c1C(=O)NC1CCCCC1NC(=O)c1c(-c2ccccc2)noc1C (centres undefined)	none
CNC1CCCc2ccccc21 (centres undefined)	none
COc1cc(C)c(Cc2cnc(N)nc2N)cc1OC	Sa growth 42C -0.2 (no result: S aureus helic)
Oc1cc2ccsc2c2ccccc12	none
CC1CCN(S(=O)(=O)c2ccc(NC(=O)Nc3ccccc3)cc2)CC1	Sa growth 42C 31.5
Cc1ccnc(SCC(=O)/C=C2\N(C)c3ccccc3C2(C)C)n1	none
O=c1[nH]c2ccc(NS(=O)(=O)Cc3ccccc3)cc2o1	none
Cc1ccc(C)c(S(=O)(=O)Nc2ccccc2C(=O)OCc2nnc(-c3ccccc3)o2)c1	none
Oc1ccccc1CNc1ccc2c(c1)ncn2C1CCCCC1	none
O=C(/C=C/c1ccco1)OCC(=O)c1cc2c3c(c1)CC(=O)N3CCC2	none
CCCn1c(=O)c2c(nc3oc(-c4ccccc4)cn32)n(C)c1=O	none
C[C@H]1[C@H](NC(=O)/C(=N\OC(C)(C)C(=O)O)c2csc(N)n2)C(=O)N1S(=O)(=O)O	none (no result: S aureus helic)
CCCCn1cnc2cc(NCc3cc(OC)c(OC)c(OC)c3)ccc21	none
CCOC(=O)c1nn(-c2ccc(Cl)cc2)c(=N)c2c(N)c(C#N)c(N)nc12	none
Cc1cc2cc(CN(Cc3ccco3)C(c3nnnn3C3CCCC3)C(C)C)c(=O)[nH]c2cc1C (centres undefined)	none
N#C/C(=N/Nc1ccc2c(c1)OCO2)C(=O)N1CCCC1	none
N#Cc1ccc(OC(F)F)cc1	none
Cc1cc(NS(=O)(=O)c2ccc(NS(=O)(=O)CC34CCC(CC3=O)C4(C)C)cc2)no1 (centres undefined)	Sa growth 42C 49
COc1ccc(/C=C(\C#N)c2ccc(C)cc2)cc1	Sa growth 42C 44 (no result: S aureus helic)
CC(=O)N=c1scc(-c2ccccc2)n1-c1ccc(C)cc1	none (no result: Sa growth 42C)
O=C(CSc1ncc(CO)n1Cc1ccc(Cl)cc1)NC1CCCCC1	none
COc1cccc2c1C(=O)c1c(O)c3c(c(O)c1C2=O)C[C@@](O)(C(=O)CO)C[C@@H]3O[C@H]1C[C@H](N)[C@H](O)[C@H](C)O1	Sa growth 42C 1.8! (no result: S aureus helic)
CCOC(=O)c1c(-c2cccs2)csc1NC(=O)c1ccccc1	none
Oc1ccc2c(c1)c(-c1ccccc1)nn2-c1ccccc1	Sa growth 42C 19.7
Oc1c(CN2CCCCC2)ccc2cccnc12	none
CC(C)(C)c1ccc(Cn2c(=N)n(CC(=O)c3ccco3)c3ccccc32)cc1	Sa growth 42C -0.6
CCn1cc(C(=O)NCc2cccnc2)c(=O)c2cc(S(=O)(=O)N3CCCC3)ccc21	none
CCn1c(C)c(CCC(=O)NCCCc2ccccc2)c(=O)n2nc(-c3ccccc3OC)cc12	none
O=C(Nc1ccc(Cl)c(Cl)c1)OCc1ccco1	none
CC(C)(C)C(=O)N(CN1C(=O)c2ccccc2C1=O)c1cccc(F)c1	none
CS(=O)(=O)c1ncc(Cl)c(C(=O)N2CCN(c3cccc(Cl)c3)CC2)n1	none (no result: S aureus helic)
Cc1ccc2c(COC(=O)c3ccc(S(=O)(=O)NCc4ccco4)cc3)cc(=O)oc2c1	none
CCOC(=O)c1c(/N=c2\oc3ccc4ccccc4c3cc2C(N)=O)sc2c1CCCC2	none
Cc1cc(OCCCCCn2ccnc2)cc(C)c1Cl	Sa growth 42C -0.9
CC1=C(C(=O)N(C)C)C(c2ccc(Cl)cc2)NC(=O)N1 (centres undefined)	none
COc1ccc(-c2cc(C(F)(F)F)nc(S(C)(=O)=O)n2)cc1	Sa growth 42C 28 (no result: S aureus helic)
O=C(CSc1nnc(NC(=O)Nc2ccccc2)s1)Nc1cccc(F)c1	none (no result: S aureus helic)
CCOC(=O)c1[nH]c(C)c(C(=O)N(Cc2ccccc2)C(C)C)c1C	none
O=C(O)Nc1cc(Cl)cc(Cl)c1	Sa growth 42C -0.4
CCc1c(C)sc2c1CCN(C(=O)Nc1cc(C)cc(C)c1)C2c1ccccc1 (centres undefined)	none (no result: S aureus helic)
N#Cc1ccccc1NC(=O)Nc1ccc(CN2CCOCC2)cc1	none
CO/N=C(\C(=O)N[C@@H]1C(=O)N2C(C(=O)[O-])=C(C[N+]3(C)CCCC3)CS[C@H]12)c1csc(N)n1	Sa growth 42C -0.5 (no result: S aureus helic)
CCN1/C(=C/c2ccc3ccccc3[n+]2CC)Sc2cc(NC(C)=O)ccc21	none
O=C(NCCc1ccccc1)c1cc(-c2ccccc2)on1	none
COc1ccc(CNc2ccc(C)c(C)c2)cc1OC	none
O=C1CCCN1c1ccc(S(=O)(=O)Nc2ccc3oc4c(c3c2)CCCC4)cc1	none
COC(=O)c1nc2ccccc2n1Cc1ccc(C)cc1	Sa growth 42C 45.3
COc1cc2cc3c4c(cc(OC)c(OC)c4c2cc1OC)CCN3C	Sa growth 42C 6.6
CO[C@@]1(NC(=O)CSCC#N)C(=O)N2C(C(=O)O)=C(CSc3nnnn3C)CSC21 (some centres undefined)	Sa growth 42C -0.6 (no result: S aureus helic)
N#C/C(=N\Nc1cc(C(=O)O)cc(C(=O)O)c1)C(=O)c1ccccc1	none
CCN(CC)Cc1nc2sc(C)c(C)c2c(=S)[nH]1	Sa growth 42C -0.7
Nc1cc2ccccc2cc1C(=O)O	none
O=C(NCCS(=O)(=O)Cc1ccc(F)cc1)c1ccc(Cl)cc1	none (no result: S aureus helic)
FC(F)(F)c1c[nH]c(=S)c(C(F)(F)F)c1	Sa growth 42C 7.9 (no result: S aureus helic)
Cc1cc(C)c(S(=O)(=O)N(CCC(C)C)S(=O)(=O)c2ccccc2C#N)c(C)c1	none
